Reference: PubChem BioAssay AID624330 (Southern Research Specialized Biocontainment Screening …, 2012)
Among all 340,000 compounds or so, about 2,100 (0.62%) were called active.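 How the source made its calls: active means first-screen hits whose inhibition reached a set limit at any dose in the follow-up dose series; inconclusive means inhibition above the set first-screen limit but never retested; inactive means the rest.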 These entries were drawn from the full list. Entries with a potency or affinity are not part of this list.

molecular target: Rac GTPase-activating protein 1 (Homo sapiens) (UniProt Q9H0H5); test: MgcRacGAP GTPase-activating activity inhibitors, confirmation, biochemical, ADP Hunter fluorescence, primary and confirmatory (AID 624330); conditions: MgcRacGAP-stimulated Rac1 GTP hydrolysis, at 30 µM, stronger effect = higher value, GST-tagged Rac1 F28L mutant substrate;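 further: fluorescence reports GDP produced by GAP-driven GTP hydrolysis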
Sequence (Q9H0H5 whole entry, looked up): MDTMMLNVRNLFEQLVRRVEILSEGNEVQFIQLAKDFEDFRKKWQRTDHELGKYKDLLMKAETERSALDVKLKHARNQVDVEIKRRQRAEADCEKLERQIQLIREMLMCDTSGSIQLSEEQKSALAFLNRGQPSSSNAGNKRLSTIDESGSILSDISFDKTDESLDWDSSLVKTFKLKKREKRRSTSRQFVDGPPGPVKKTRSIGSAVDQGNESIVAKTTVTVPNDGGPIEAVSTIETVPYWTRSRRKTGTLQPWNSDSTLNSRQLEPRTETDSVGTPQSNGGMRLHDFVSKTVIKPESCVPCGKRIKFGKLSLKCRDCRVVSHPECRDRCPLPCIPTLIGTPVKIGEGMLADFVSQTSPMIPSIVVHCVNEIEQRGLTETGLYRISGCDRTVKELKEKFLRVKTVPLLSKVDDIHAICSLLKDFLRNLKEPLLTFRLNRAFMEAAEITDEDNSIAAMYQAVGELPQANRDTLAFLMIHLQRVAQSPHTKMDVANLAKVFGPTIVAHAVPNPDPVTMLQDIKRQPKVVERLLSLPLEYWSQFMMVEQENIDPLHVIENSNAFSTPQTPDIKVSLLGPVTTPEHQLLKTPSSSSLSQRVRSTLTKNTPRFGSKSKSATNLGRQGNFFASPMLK

inhibition, inactive:
CCC(=O)Nc1cc(-c2nn(C)c(=O)c3ccccc23)ccc1N1CCOCC1 1.97%
Cc1csc(SC(C)C(=O)NCc2ccc3c(c2)OCO3)n1 (stereo unspecified) 6%
Cc1ncc(C[n+]2csc(CCOC(=O)C34CC5CC(CC(C5)C3)C4)c2C)c(N)n1 1.84%
CCOc1ccccc1OCC(=O)Nc1cc(S(=O)(=O)N2CCCCC2)ccc1OC 10.7%
Cn1c(Cc2ccccc2)nnc1SCc1nc2ccccc2c(=O)[nH]1 0.95%
COCC(=O)N1CCC(Oc2ccc(C(=O)N(C)Cc3nccs3)cc2)CC1 3.05%
CSc1ccccc1NC(=O)c1cccc(S(=O)(=O)N2CCN(C)CC2)c1 2.55%
C[C@H]1CCCCO[C@@H](CN(C)S(=O)(=O)c2ccc(F)cc2)[C@@H](C)CN([C@@H](C)CO)C(=O)c2cc(NC(=O)Nc3ccc4c(c3)OCO4)ccc2O1 9.48%
CCN(CC)CCCNC(=S)N1CCn2c(nc3ccccc32)C1 6.61%
O=C(NCC1CCCO1)c1cc([N+](=O)[O-])ccc1Cl (stereo unspecified) 2.41%
O=C(CC1CCCC1)NNC(=O)c1ccc(Br)cc1 10.1%
CC1=NOC(=O)/C1=C\c1ccc(-c2cccc(Cl)c2)o1 12.5%
CC1=NN(c2ccc(Br)cc2)C(=O)/C1=C/c1ccc(-c2ccccc2C(=O)O)o1 7.93%
CC1=NN(c2ccc(Cl)c(C(=O)O)c2)C(=O)/C1=C\c1ccc(-c2ccc(C(=O)O)cc2)o1 20.6%
CC1=NOC(=O)/C1=C/c1ccc(-c2ccc(Cl)cc2)o1 13%
CC(=O)NCC1CCCN(Cc2cn(-c3ccccc3)nc2-c2ccc3c(c2)OCO3)C1 (stereo unspecified) -2.78%
O=C(CNC(=O)c1ccco1)N/N=C/c1ccc(O)c([N+](=O)[O-])c1 1.55%
COc1cc(/C=N/NC(=O)c2cccs2)ccc1O 9.66%
COc1ccc(/C=N/NC(=O)CNC(=O)c2cccs2)cc1 2.55%
COc1cccc(/C=N/NC(=O)CNC(=O)c2ccco2)c1O 13.1%
O=S(=O)(c1cccc(S(=O)(=O)N2CCCC2)c1)N1CCCCC1 -4.65%
O=C(COC(=O)/C=C/c1cccc(C(F)(F)F)c1)NC(c1ccccc1)c1ccccc1 -0.08%
Cc1oc2ccccc2c1-c1cn2c(n1)SCC2 18.1%
COC(=O)c1[nH]c(C)c(/C(O)=C2\C(=O)C(=O)N(CCN(C)C)C2c2ccccc2OC)c1C (stereo unspecified) -0.13%
CC(C)(C)OC(=O)NCC(=O)NCC(=O)OCc1ccccc1 4.89%
CC1(c2cccc(Br)c2)NC(=O)N(CC(=O)Nc2ccc3c(c2)OCO3)C1=O (stereo unspecified) 8.04%
NS(=O)(=O)c1ccc(CCNCc2cc(Br)ccc2OCc2ccccc2F)cc1 1.51%
COCC1CCCCN1Cc1cn[nH]c1-c1ccc(OC)cc1OC (stereo unspecified) -6.12%
CC(NC(=O)COC(=O)c1cc(=O)c2ccccc2o1)c1ccccc1 (stereo unspecified) 2.31%
COc1cccc(CN2CCC(CO)(CC3CCCCO3)CC2)c1 (stereo unspecified) 10.7%
OCC1(CC2CCCCO2)CCN(C/C=C/c2ccccc2)CC1 (stereo unspecified) 1.66%
COc1ccc(/C=C/CN2CCC(Oc3ccc(C(=O)N4CCCCC4)cc3)CC2)cc1 7.82%
COc1ccccc1/C=C/CN1CCC(Oc2ccc(C(=O)N3CCCC3)cc2)CC1 7.28%
O=C(NCC1CCCO1)c1ccccc1-c1nc(-c2ccc(Cl)cc2)no1 (stereo unspecified) 10.3%
CC(C)(C)NC(=O)NC(=O)CSc1nnc(-c2ccccc2F)n1N 11.7%
CC1(C)CC(O)C(C(O)c2cccc([N+](=O)[O-])c2)C(C)(C)N1 (stereo unspecified) -4.29%
COC(=O)C1=C(C)N(CCc2ccc(OC)c(OC)c2)C(=O)/C1=C\c1ccc(O)cc1 27.5%
CCOc1cc(/C=C2\C(=O)N(Cc3ccc(C)cc3)C(C)=C2C(=O)OC)ccc1O 13.1%
COC(=O)C1=C(C)N(Cc2ccco2)C(=O)/C1=C\c1ccc([N+](=O)[O-])cc1 40.1%
COC(=O)C1=C(C)N(Cc2ccc(C)cc2)C(=O)/C1=C\c1ccc(O)c(OC)c1 -0.65%
Cc1cccc(C(C)C)c1NC(=O)COC(=O)c1cc2ccccc2oc1=O 4.05%
CCOC(=O)C1CCN(C(=O)Cn2nc(C)n3nc(-c4ccc(OC)cc4)cc3c2=O)CC1 4.91%
CCOC(=O)C(O)(CC(=O)c1ccc(Cl)cc1)C(=O)OCC 3.02%
CCn1c(-c2ccccc2)csc1=Nc1ccc(S(=O)(=O)O)cc1 9.33%
OCCn1c(-c2ccccc2)csc1=Nc1ccccc1 7.22%
CCOC(=O)CC1CCCCN1C(=O)CCCn1nnnc1CN1CCOCC1 (stereo unspecified) 7.71%
Cc1cccc(OCC(=O)N2CCN(C(=O)COc3ccc(Cl)cc3)CC2)c1 9.73%
O=C(COc1ccc2ccccc2c1)N1CCN(C(=O)c2cccnc2)CC1 8.31%
O=C(COc1ccc2ccccc2c1)N1CCCC1 7.41%
Cc1cccc(OCC(=O)N2CCN(C(=O)Cc3ccccc3)CC2)c1 8.65%
CCOC(=O)N1CCN(C(=O)COc2ccc([N+](=O)[O-])cc2)CC1 -2.93%
Cc1ccc(OCC(=O)N2CCN(C(=O)c3ccc([N+](=O)[O-])cc3)CC2)cc1 4.34%
CCn1ccnc1CN(C)C(=O)C1CCC(=O)N(Cc2cccc(C(F)(F)F)c2)C1 (stereo unspecified) 4.11%
COc1cc(NC(=O)COC(=O)CNS(=O)(=O)c2ccc(F)c(F)c2F)cc(OC)c1 9.27%
COc1ccc(-n2nc(C(=O)NCC(=O)NCCN(C)C)c3ccccc3c2=O)c(OC)c1 8.96%
Cc1nn(C)cc1CNC(=O)/C=C/c1cnn(C)c1 -2.3%
